How the values were obtained:
Assay in all cases: log2 ratio of Biotin-Ahx-Ub-VS probe labelling (fragment/DMSO); higher = less target engagement (more negative = stronger competition), active = hit call of the paper (q ≤ 0.05, log2 ratio ≤ -1)
Conditions in all cases: compound concentration: 200 uM; treatment time: 3 h
USP19 = target: T1, USP19 (UniProt O94966)
T1 sequence (whole entry): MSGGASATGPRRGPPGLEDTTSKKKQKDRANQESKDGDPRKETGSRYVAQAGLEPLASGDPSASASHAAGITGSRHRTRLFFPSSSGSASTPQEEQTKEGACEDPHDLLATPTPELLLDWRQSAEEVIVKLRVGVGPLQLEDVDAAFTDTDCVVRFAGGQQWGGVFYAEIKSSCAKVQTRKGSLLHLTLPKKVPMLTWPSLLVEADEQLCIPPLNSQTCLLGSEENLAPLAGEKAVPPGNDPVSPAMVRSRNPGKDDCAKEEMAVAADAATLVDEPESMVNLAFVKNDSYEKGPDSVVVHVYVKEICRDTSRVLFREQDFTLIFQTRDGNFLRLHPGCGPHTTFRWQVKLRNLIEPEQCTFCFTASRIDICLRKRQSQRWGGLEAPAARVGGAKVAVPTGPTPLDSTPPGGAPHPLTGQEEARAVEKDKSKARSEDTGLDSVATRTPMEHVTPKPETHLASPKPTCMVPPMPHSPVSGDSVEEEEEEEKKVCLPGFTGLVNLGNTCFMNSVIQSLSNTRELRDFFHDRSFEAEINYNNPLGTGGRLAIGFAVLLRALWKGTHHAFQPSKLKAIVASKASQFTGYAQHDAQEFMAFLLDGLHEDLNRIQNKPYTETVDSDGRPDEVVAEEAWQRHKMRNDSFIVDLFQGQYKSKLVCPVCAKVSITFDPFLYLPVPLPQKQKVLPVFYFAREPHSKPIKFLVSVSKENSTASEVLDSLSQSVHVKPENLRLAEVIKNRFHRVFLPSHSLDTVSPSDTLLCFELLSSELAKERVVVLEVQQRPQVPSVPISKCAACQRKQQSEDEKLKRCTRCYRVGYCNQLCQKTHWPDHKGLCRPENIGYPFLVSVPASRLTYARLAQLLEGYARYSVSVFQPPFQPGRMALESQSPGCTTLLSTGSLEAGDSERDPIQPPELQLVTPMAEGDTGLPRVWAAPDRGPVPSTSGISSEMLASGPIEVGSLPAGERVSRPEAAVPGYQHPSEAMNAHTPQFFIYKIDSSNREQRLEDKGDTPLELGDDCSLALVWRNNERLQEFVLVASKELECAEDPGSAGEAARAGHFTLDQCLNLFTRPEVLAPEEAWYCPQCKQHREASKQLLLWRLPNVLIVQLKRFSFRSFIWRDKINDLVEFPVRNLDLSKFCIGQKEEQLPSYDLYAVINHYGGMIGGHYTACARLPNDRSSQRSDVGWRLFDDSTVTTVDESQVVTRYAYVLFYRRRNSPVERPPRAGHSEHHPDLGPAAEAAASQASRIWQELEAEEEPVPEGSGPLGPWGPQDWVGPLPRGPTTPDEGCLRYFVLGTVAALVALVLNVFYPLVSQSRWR
In short: (§1)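 Triplicate samples of HEK293T lysate, 495 µg each, received fragment at 200 µM or vehicle for 3 h, followed by Biotin-Ahx-Ub-VS (0.5 µM final) for 1 h. After NeutrAvidin enrichment of labelled DUBs and LysC/trypsin digestion, peptides were run by diaPASEF LC-MS/MS. The values are average log2 fragment/vehicle ratios from global-median-normalised Spectronaut label-free quantities, tested by unpaired t-test on proteins having ≥2 unique peptides.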

USP22 = target: T2, USP22 (UniProt Q9UPT9)
T2 sequence (whole entry): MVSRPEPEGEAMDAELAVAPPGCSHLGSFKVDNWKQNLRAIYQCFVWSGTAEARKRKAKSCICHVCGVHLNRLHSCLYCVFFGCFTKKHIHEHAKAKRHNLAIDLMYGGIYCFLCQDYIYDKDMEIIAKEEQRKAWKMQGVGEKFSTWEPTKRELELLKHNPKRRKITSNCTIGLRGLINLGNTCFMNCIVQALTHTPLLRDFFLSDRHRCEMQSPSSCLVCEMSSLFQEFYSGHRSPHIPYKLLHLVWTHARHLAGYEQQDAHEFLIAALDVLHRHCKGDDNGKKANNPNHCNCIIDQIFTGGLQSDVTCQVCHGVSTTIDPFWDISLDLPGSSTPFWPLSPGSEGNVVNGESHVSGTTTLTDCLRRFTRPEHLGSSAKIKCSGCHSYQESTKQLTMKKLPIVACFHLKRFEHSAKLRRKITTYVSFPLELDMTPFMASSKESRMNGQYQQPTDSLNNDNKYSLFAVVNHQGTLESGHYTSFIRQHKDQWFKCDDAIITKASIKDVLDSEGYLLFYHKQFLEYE
In short: as §1

USP24 = USP24 (UniProt Q9UPU5)
In short: as §1

USP25 = target: T3, USP25 (UniProt Q9UHP3)
T3 sequence (whole entry): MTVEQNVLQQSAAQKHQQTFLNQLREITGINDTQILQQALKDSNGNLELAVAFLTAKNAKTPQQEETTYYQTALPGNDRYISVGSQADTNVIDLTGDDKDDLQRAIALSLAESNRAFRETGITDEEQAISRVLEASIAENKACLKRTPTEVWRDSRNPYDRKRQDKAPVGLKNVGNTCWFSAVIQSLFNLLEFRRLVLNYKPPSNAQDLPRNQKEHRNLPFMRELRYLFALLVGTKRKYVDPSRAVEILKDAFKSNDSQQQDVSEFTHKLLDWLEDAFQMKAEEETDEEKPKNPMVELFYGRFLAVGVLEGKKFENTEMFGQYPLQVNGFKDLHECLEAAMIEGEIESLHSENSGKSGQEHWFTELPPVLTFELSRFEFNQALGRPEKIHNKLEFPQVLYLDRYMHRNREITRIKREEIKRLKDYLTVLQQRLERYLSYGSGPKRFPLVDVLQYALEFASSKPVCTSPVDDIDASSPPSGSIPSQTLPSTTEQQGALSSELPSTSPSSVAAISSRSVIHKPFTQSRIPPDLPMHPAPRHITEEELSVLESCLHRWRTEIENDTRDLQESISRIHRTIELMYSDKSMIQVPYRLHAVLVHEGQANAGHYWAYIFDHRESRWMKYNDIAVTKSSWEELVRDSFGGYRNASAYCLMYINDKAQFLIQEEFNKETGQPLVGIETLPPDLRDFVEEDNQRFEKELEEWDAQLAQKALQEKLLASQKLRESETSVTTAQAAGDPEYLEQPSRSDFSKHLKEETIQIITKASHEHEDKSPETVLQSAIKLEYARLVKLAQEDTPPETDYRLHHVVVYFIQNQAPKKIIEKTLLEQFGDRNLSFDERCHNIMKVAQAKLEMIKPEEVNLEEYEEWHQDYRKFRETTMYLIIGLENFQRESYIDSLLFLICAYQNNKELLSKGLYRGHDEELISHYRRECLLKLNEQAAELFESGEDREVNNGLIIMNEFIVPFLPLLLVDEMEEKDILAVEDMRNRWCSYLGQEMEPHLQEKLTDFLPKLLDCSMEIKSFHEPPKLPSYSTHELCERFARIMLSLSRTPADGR
In short: as §1

USP28 = target: T4, USP28 (UniProt Q96RU2)
T4 sequence (whole entry): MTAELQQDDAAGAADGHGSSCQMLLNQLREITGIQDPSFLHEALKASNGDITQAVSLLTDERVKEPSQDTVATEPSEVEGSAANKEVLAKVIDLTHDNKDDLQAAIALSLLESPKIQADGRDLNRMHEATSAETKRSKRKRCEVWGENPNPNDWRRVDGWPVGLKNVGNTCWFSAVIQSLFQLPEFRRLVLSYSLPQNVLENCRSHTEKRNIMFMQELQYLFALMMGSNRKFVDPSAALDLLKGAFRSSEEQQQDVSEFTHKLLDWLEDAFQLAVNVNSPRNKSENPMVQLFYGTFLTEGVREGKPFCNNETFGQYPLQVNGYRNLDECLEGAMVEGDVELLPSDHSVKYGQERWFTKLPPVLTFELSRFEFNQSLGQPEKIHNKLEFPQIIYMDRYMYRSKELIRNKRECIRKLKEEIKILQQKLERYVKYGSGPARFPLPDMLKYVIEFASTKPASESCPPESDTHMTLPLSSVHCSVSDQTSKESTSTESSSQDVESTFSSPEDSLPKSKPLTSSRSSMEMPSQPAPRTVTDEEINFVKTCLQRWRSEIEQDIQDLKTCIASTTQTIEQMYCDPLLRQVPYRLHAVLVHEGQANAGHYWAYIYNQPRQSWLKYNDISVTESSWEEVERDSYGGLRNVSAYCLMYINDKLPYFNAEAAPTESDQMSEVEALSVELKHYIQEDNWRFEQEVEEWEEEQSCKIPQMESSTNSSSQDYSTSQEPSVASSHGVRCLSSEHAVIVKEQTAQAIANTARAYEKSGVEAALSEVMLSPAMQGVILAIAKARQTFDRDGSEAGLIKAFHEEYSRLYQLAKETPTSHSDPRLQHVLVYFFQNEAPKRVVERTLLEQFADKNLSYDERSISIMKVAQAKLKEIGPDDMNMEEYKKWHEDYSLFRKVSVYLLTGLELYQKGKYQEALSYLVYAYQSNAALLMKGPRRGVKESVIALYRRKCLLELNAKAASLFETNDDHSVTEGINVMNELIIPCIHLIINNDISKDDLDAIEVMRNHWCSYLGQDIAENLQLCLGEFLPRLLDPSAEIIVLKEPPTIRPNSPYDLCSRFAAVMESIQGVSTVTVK
In short: as §1

Measured: log2 ratio of Biotin-Ahx-Ub-VS probe labelling

Chain of USP24 (Q9UPU5 whole entry): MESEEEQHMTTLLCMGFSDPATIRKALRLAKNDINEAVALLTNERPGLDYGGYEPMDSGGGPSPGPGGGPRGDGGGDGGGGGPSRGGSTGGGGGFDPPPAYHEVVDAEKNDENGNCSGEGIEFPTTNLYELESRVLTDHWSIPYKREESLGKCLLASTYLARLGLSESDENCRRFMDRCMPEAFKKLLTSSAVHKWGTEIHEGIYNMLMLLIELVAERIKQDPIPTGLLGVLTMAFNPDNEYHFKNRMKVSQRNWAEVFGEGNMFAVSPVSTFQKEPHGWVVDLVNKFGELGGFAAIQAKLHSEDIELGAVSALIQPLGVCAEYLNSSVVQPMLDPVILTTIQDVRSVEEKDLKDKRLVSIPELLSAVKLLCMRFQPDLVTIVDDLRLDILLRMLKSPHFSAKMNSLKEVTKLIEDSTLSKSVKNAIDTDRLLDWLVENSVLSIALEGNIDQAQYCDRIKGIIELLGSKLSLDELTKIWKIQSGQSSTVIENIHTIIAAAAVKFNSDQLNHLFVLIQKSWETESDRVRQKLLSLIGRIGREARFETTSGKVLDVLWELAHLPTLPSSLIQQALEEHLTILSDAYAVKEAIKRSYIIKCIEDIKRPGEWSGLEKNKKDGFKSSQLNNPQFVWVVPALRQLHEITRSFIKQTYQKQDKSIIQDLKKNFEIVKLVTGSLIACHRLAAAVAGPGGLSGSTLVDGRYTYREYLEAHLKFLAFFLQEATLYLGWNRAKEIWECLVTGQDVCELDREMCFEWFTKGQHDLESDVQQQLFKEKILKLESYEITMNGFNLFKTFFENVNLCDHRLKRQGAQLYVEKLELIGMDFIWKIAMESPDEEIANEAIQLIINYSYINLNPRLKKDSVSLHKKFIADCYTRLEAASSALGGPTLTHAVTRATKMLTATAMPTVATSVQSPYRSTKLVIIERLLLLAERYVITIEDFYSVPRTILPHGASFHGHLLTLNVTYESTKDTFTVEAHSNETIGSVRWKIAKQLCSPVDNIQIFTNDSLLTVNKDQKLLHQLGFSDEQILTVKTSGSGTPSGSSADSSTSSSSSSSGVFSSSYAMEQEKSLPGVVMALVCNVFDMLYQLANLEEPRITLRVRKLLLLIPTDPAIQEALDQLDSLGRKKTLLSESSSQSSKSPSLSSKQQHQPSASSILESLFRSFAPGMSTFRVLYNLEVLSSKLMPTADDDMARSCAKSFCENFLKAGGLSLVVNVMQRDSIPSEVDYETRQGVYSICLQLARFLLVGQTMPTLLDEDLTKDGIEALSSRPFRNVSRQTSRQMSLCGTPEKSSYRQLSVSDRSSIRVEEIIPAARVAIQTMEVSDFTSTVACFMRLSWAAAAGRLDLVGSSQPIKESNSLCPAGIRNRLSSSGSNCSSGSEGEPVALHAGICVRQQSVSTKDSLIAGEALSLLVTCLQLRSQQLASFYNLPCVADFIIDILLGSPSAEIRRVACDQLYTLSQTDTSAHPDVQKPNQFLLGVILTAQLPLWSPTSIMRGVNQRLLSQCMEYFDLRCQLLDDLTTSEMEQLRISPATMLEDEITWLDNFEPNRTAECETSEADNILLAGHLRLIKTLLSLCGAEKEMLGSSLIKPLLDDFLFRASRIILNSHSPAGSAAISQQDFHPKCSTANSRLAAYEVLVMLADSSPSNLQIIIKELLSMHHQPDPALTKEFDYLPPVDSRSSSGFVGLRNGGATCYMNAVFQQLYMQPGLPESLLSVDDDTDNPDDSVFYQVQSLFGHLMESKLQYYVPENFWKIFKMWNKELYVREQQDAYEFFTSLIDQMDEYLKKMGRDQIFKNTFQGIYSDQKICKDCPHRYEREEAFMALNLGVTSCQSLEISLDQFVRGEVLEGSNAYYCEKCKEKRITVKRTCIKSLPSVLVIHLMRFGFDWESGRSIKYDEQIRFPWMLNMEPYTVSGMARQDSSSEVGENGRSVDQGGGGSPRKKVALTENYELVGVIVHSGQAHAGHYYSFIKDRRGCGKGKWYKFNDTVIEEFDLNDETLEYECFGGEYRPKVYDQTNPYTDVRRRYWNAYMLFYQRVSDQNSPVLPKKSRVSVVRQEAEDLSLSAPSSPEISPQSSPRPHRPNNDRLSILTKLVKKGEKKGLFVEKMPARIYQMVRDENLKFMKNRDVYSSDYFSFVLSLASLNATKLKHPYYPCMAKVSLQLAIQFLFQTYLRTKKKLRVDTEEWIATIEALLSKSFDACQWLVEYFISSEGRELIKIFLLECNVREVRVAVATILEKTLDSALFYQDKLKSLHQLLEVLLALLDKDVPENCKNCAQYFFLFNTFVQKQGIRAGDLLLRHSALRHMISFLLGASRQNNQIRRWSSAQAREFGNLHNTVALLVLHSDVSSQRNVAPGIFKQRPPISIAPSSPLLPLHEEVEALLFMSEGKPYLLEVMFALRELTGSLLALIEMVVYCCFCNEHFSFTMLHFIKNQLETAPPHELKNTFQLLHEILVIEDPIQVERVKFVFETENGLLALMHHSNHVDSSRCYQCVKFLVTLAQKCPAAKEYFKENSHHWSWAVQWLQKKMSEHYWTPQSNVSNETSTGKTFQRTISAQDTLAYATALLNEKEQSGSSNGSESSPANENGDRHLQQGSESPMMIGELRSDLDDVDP

COc1ccc(CN(C)C(=O)CCl)cc1
inactive: USP19 -0.211 | USP22 -0.227 | USP24 -0.564 | USP25 -0.245 | USP28 -0.499
